# About 35 (0.04%) of roughly 85,000 compounds were called active.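 How the source made its calls: active means viability drop by adding the cancer drug above about 55%, with treated viability meeting a 40% cutoff (limit read from the data); inactive means the rest, inconclusive results apart.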 The sample as a whole holds a higher share of actives than the screen did.
# Assay: reversal of MRP1-mediated doxorubicin resistance, primary screen, H69AR cells, doxorubicin co-treatment (AID 602);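 on differential viability (reversal): larger differential means the compound sensitizes cells more to doxorubicin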
# Conditions: CellTiter-Glo, 72 h, at 10 µM; for differential viability (reversal): stronger effect = higher value
# [1] = H69AR cells + 2 uM doxorubicin, measured here: viability with 2 uM doxorubicin, stronger effect = lower value
# [2] = H69AR cells, measured here: cytotoxicity without doxorubicin
Structure (SMILES),differential viability (reversal) (H69AR cells + 2 uM doxorubicin),viability [1] [%],viability [2] [%]
CSC1=NP(=S)(SC)N(C)c2nc3n(c21)CCC3 (stereo not given),57.9% (active),27.2,85.1
CCN(N=Nc1nonc1OC)c1nonc1OC,9.43% (inactive),86.2,95.7
CC(=O)NC(=O)NC(C)Cc1ccccc1 (stereo not given),-9.72% (inactive),96.7,87
CCOc1ccc(CN(CCCl)CCCl)cc1C(=O)OC,-29% (inactive),83.1,54.1
Cn1c(O)c(C=NCCN2CCNCC2)c(=O)n(C)c1=O,8.13% (inactive),85.1,93.2
